Measured values taken from PubChem BioAssay AID1159580 (chemical genetic matrix, 2015).
In all, about 5,500 compounds went through this assay and about 2,000 (36%) were called active. Another 18% or so got no clear call; they are omitted. No stated cut-off is given here; in the data, active means normalized growth mostly below about 0.91 (no sharp cut-off); inconclusive means no clear call, values can overlap the other calls; inactive means mostly above about 0.92. The list shows a part of the results.

Test: chemical genetic growth profiling, strain panel (AID 1159580);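 further: tested at 20 µM; growth read once vehicle control cultures reached saturation at 30 °C; 1 = growth at the plate median or of vehicle wells; lower values mean less growth of the strain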
Settings: growth OD

Measured: normalized growth

OC1C(O)C(O)C(O)C(O)C1O (stereo not given)
inactive: S. cerevisiae deletion strains, locus YJR075W, strain HOC1, hits give low values 1 | S. cerevisiae deletion strains, locus YKL009W, strain mrt4, hits give low values 0.953 | S. cerevisiae deletion strains, locus YKL068W, hits give low values 0.973 | S. cerevisiae deletion strains, locus YKL085W, strain MDH1 (second series), hits give low values 0.97 | S. cerevisiae deletion strains, locus YKL085W, strain MDH1, hits give low values 0.97 | S. cerevisiae deletion strains, locus YKL160W, strain elf1, hits give low values 1 | S. cerevisiae deletion strains, locus YKL190W, strain CNB1, hits give low values 0.99 | S. cerevisiae deletion strains, locus YKR001C, strain vps1, hits give low values 0.982 | S. cerevisiae deletion strains, locus YKR026C, strain gcn3, hits give low values 0.997 | S. cerevisiae deletion strains, locus YKR091W, strain srl3, hits give low values 0.999 | S. cerevisiae deletion strains, locus YLL001W, strain dnm1, hits give low values 0.997 | S. cerevisiae deletion strains, locus YLL026W, hits give low values 1 | S. cerevisiae deletion strains, locus YLL041C, strain sdh2, hits give low values 0.996 | S. cerevisiae deletion strains, locus YLR027C, strain aat2, hits give low values 1 | S. cerevisiae deletion strains, locus YLR039C, strain RIC1, hits give low values 0.966 | S. cerevisiae deletion strains, locus YLR058C, strain SHM2, hits give low values 0.982 | S. cerevisiae deletion strains, locus YLR102C, strain apc9, hits give low values 0.994 | S. cerevisiae deletion strains, locus YLR113W, strain HOG1, hits give low values 0.964 | S. cerevisiae deletion strains, locus YLR221C, strain rsa3, hits give low values 1 | S. cerevisiae deletion strains, locus YLR258W, strain gsy2, hits give low values 0.998 | S. cerevisiae deletion strains, locus YLR262C, strain YPT6 (second series), hits give low values 1 | S. cerevisiae deletion strains, locus YLR262C, strain YPT6, hits give low values 0.962 | S. cerevisiae deletion strains, locus YLR268W, strain sec22, hits give low values 0.996 | S. cerevisiae deletion strains, locus YLR320W, strain mms22, hits give low values 0.998 | S. cerevisiae deletion strains, locus YLR330W, strain CHS5, hits give low values 0.995 | S. cerevisiae deletion strains, locus YLR342W, strain FKS1 (second series), hits give low values 1.04 | S. cerevisiae deletion strains, locus YLR342W, strain FKS1, hits give low values 0.995 | S. cerevisiae deletion strains, locus YLR357W, strain rsc2, hits give low values 0.988 | S. cerevisiae deletion strains, locus YLR370C, strain arc18, hits give low values 1 | S. cerevisiae deletion strains, locus YLR371W, strain rom2, hits give low values 0.976 | S. cerevisiae deletion strains, locus YLR384C, strain iki3, hits give low values 0.998 | S. cerevisiae deletion strains, locus YLR418C, strain cdc73, hits give low values 0.979 | S. cerevisiae deletion strains, locus YML016C, strain PPZ1, hits give low values 0.996 | S. cerevisiae deletion strains, locus YML032C, strain rad52, hits give low values 0.981 | S. cerevisiae deletion strains, locus YML120C, strain ndi1, hits give low values 1.01 | S. cerevisiae deletion strains, locus YML124C, strain tub3, hits give low values 0.985 | S. cerevisiae deletion strains, locus YMR058W, strain fet3, hits give low values 1 | S. cerevisiae deletion strains, locus YMR078C, strain ctf18, hits give low values 0.982 | S. cerevisiae deletion strains, locus YMR125W, strain sto1, hits give low values 0.991 | S. cerevisiae deletion strains, locus YMR129W, hits give low values 0.997 | S. cerevisiae deletion strains, locus YMR205C, strain PFK2, hits give low values 0.996 | S. cerevisiae deletion strains, locus YMR223W, strain ubp8, hits give low values 1.02 | S. cerevisiae deletion strains, locus YMR231W, strain pep5, hits give low values 1 | S. cerevisiae deletion strains, locus YMR263W, strain SAP30, hits give low values 0.99 | S. cerevisiae deletion strains, locus YMR307W, strain GAS1, hits give low values 1.03 | S. cerevisiae deletion strains, locus YNL067W, strain RPL9B, hits give low values 0.965 | S. cerevisiae deletion strains, locus YNL071W, strain lat1, hits give low values 1 | S. cerevisiae deletion strains, locus YNL153C, strain GIM3, hits give low values 0.972 | S. cerevisiae deletion strains, locus YNL183C, strain NPR1, hits give low values 0.984 | S. cerevisiae deletion strains, locus YNL209W, strain ssb2, hits give low values 0.997 | S. cerevisiae deletion strains, locus YNL233W, strain BNI4, hits give low values 0.996 | S. cerevisiae deletion strains, locus YNL248C, strain rpa49, hits give low values 0.99 | S. cerevisiae deletion strains, locus YNL250W, strain rad50, hits give low values 0.979 | S. cerevisiae deletion strains, locus YNL271C, strain bni1, hits give low values 0.984 | S. cerevisiae deletion strains, locus YNL298W, strain CLA4, hits give low values 0.991 | S. cerevisiae deletion strains, locus YNL307C, strain MCK1, hits give low values 0.984 | S. cerevisiae deletion strains, locus YNL322C, strain KRE1 (second series), hits give low values 1 | S. cerevisiae deletion strains, locus YNL322C, strain KRE1, hits give low values 0.993 | S. cerevisiae deletion strains, locus YNR049C, strain mso1, hits give low values 1 | S. cerevisiae deletion strains, locus YNR052C, strain pop2, hits give low values 0.989 | S. cerevisiae deletion strains, locus YOL006C, strain TOP1, hits give low values 0.938 | S. cerevisiae deletion strains, locus YOL012C, strain htz1 1.04 | S. cerevisiae deletion strains, locus YOL147C, strain pex11, hits give low values 0.994 | S. cerevisiae deletion strains, locus YOR001W, strain rrp6, hits give low values 1.01 | S. cerevisiae deletion strains, locus YOR061W, strain CKA2, hits give low values 0.974 | S. cerevisiae deletion strains, locus YOR069W, strain VPS5, hits give low values 0.997 | S. cerevisiae deletion strains, locus YOR070C, strain gyp1, hits give low values 1 | S. cerevisiae deletion strains, locus YOR080W, strain dia2, hits give low values 0.993 | S. cerevisiae deletion strains, locus YOR083W, strain WHI5, hits give low values 1 | S. cerevisiae deletion strains, locus YOR106W, strain vam3, hits give low values 1 | S. cerevisiae deletion strains, locus YOR136W, strain idh2, hits give low values 0.984 | S. cerevisiae deletion strains, locus YOR144C, strain elg1, hits give low values 0.987 | S. cerevisiae deletion strains, locus YOR184W, strain ser1, hits give low values 0.996 | S. cerevisiae deletion strains, locus YOR231W, strain MKK1, hits give low values 0.995 | S. cerevisiae deletion strains, locus YOR265W, strain rbl2, hits give low values 1 | S. cerevisiae deletion strains, locus YOR270C, strain vph1, hits give low values 1 | S. cerevisiae deletion strains, locus YOR290C, strain snf2, hits give low values 0.996 | S. cerevisiae deletion strains, locus YOR316C, strain cot1, hits give low values 0.979 | S. cerevisiae deletion strains, locus YPL051W, strain arl3, hits give low values 1.01 | S. cerevisiae deletion strains, locus YPL055C, strain LGE1, hits give low values 0.966 | S. cerevisiae deletion strains, locus YPL078C, strain atp4, hits give low values 1 | S. cerevisiae deletion strains, locus YPL106C, strain sse1, hits give low values 1 | S. cerevisiae deletion strains, locus YPL240C, strain hsp82, hits give low values 0.995 | S. cerevisiae deletion strains, locus YPL256C, strain CLN2, hits give low values 0.961 | S. cerevisiae deletion strains, locus YPR119W, strain clb2, hits give low values 0.993 | S. cerevisiae deletion strains, locus YPR141C, strain kar3, hits give low values 0.929 | S. cerevisiae deletion strains, locus YPR163C, strain tif3, hits give low values 0.991 | S. cerevisiae deletion strains, locus YPR167C, strain met16, hits give low values 0.985 | S. cerevisiae deletion strains, strain wtn01, hits give low values 0.993 | S. cerevisiae strains, strain wild type, hits give low values 0.994
